Seven molecules from PubChem BioAssay (Tox21) can be followed below.

Records with an inconclusive call do not appear. The source made the active and inactive calls. Unless noted, calls come from the whole dose curve; as a rule, active = well fitted curve in the direction sought with a large enough effect in the repeat runs; inconclusive = weak or mixed curves; inactive = no such curve, though single readings can be large; an effect the other way counts as inactive or inconclusive.

Experiment [1] concerns the target Androgen receptor (Homo sapiens) (UniProt P10275). As to the kind of experiment: qHTS assay to identify small molecule antagonists of the androgen receptor (AR) signaling pathway using the MDA cell line in the presence of 0.5 nM R1881 (AID 1259243). Note: nearly all actives have a fitted effect of over 50% in size. Note: potency is the fitted concentration of half-maximal effect. In outline: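 Reporter cells cultured without CO2 receive test chemicals, then 0.5 nM R1881 final; after 16 hr at 37C, ONE-Glo is added and light output recorded.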
On the technique in general: qHTS replaces the single test concentration by a dilution series.

For experiment [2], the target named is Estrogen receptor (Homo sapiens) (UniProt P03372). As to the kind of experiment: qHTS assay to identify small molecule antagonists of the estrogen receptor alpha (ER-alpha) signaling pathway using the BG1 cell line in the presence of 0.1 nM 17-beta-estradiol (AID 1259244). Note: nearly all actives have a fitted effect of over 50% in size. Note: potency is the fitted concentration of half-maximal effect. In outline:
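Estradiol at 0.1 nM (final) stimulates the endogenous ER-alpha of VM7Luc4E2 cells carrying an ERE-driven luciferase; compounds are co-incubated 22 h at 37C and luciferase output quantified by luminescence.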

The nature of experiment [3]: qHTS assay to identify small molecule HDAC inhibitors (AID 1259364).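 Note: wild-type HCT-116 cells with endogenous class I/II HDAC activity; top concentration of the series differs between compounds; nearly all actives have a fitted effect of over 45% in size.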 In outline:
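Read-out: luminescence of HDAC-Glo I/II reagent, 30 min RT, reflecting class I/II deacetylase activity in whole HCT-116 cells pre-exposed 2 h to DMSO-dissolved compounds.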

A short description of experiment [4]: qHTS assay to identify small molecule HDAC inhibitors - cell viability counter screen (AID 1259365). Note: nearly all actives have a fitted effect of over 50% in size. Note: potency is the fitted concentration of half-maximal effect. In outline:
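Wild-type HCT-116 cells were seeded at 1,500 per well, incubated overnight at 37 C, then exposed to compounds in DMSO for 2hr. Viability was read by CellTiter-Glo luminescence after 30min at room temperature.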

The nature of experiment [5]: qHTS assay to identify small molecule agonists of the sonic hedgehog signaling (Shh) pathway - cell viability counter screen (AID 1259366). Note: nearly all actives have a fitted effect of over 50% in size. Note: potency is the fitted concentration of half-maximal effect. The method in brief: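 NIH/3T3-derived 3T3 Gli1-Luc cells (stable Gli1-responsive firefly luciferase reporter) were seeded, rested 4 hr at 37 C/5% CO2, then exposed to compounds in DMSO for 24 hr; viability was read by CellTiter-Fluor fluorescence in the same wells.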

The nature of experiment [6]: qHTS assay to identify small molecule antagonists of the sonic hedgehog signaling (Shh) pathway - cell viability counter screen (AID 1259367). Note: nearly all actives have a fitted effect of over 55% in size. Note: potency is the fitted concentration of half-maximal effect. The method in brief: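 NIH/3T3-derived Gli1-Luc reporter cells, 2,000/well, plated 4 hr before compound addition, then stimulated with conditioned medium for 24 hr at 37C. Viability measured in the same wells by CellTiter-Fluor fluorescence, reagent added at 23 hr for 1 hr.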

Experiment [7] in a line: qHTS assay to identify small molecule agonists of the sonic hedgehog signaling (Shh) pathway (AID 1259368; calls by dose curve; note: series mostly up to about 92 µM; nearly all actives have a fitted effect of over 15% in size). In outline: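 A Gli1 transcriptional response element controlled firefly luciferase in 3T3Gli1-Luc cells. Compounds and a positive control were added 4 hr after plating, and cells were incubated a further 24 hr at 37 C before luminescence detection.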
Experiment [8] in a line: qHTS assay to identify small molecule antagonists of the sonic hedgehog signaling (Shh) pathway (AID 1259369; calls by dose curve; note: nearly all actives have a fitted effect of over 45% in size; note: potency is the fitted concentration of half-maximal effect). In outline: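 For antagonist detection, the reporter line received test compounds together with conditioned medium, incubated 24hr at 37 C, 5% CO2, then luminescence was recorded following 30min room-temperature luciferase reagent incubation.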
Experiment [9] is described as follows: qHTS assay to identify small molecule agonists of the androgen receptor (AR) signaling pathway in the presence of an antagonist - cell viability counter screen (AID 1259379). Note: nearly all actives have a fitted effect of over 25% in size. Note: potency is the fitted concentration of half-maximal effect. The method in brief:
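Seed MDA-kb2 at 3,000 cells/well; incubate 5 hr, 37C, 0% CO2. Add nilutamide to 3.0uM final, then pin compounds at 15 concentrations. Incubate 16 hr. Add CellTiter-Fluor at 15 hr, read fluorescence after 1 hr.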

Experiment [10] is described as follows: qHTS assay to identify small molecule agonists of the estrogen receptor beta (ER-beta) signaling pathway - cell viability counter screen (AID 1259380). Note: potency is the fitted concentration of half-maximal effect; nearly all actives have a fitted effect of over 30% in size. The method in brief:
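CellTiter-Glo read, 30 min RT, same wells as bla assay; cells ER-beta-UAS-bla HEK293T; 16 hr compound, 37C; medium 2% charcoal-stripped FBS.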

The target in experiment [11] is Androgen receptor (Homo sapiens) (UniProt P10275). As to the kind of experiment: qHTS assay to identify small molecule agonists of the androgen receptor (AR) signaling pathway in the presence of an antagonist (AID 1259381; calls by dose curve; note: nearly all actives have a fitted effect of over 15% in size). The method in brief:
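Test compounds at 15 concentrations were incubated for 16hr with MDA-kb2 reporter cells in presence of 3.0uM nilutamide (final). Signal: ONE-Glo luciferase luminescence.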

The nature of experiment [12]: qHTS assay to identify small molecule antagonists of the estrogen receptor beta (ER-beta) signaling pathway - cell viability counter screen (AID 1259382). Note: nearly all actives have a fitted effect of over 55% in size. Note: potency is the fitted concentration of half-maximal effect. The method in brief: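 In this multiplexed counter screen, cells were seeded at 2,000 per well in medium with 2% charcoal-stripped FBS and incubated 6 hr before compound and 1nM final E2 were added. Sixteen hours later, ATP-based luminescence reported viability.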

The target in experiment [13] is Estrogen receptor (Homo sapiens) (UniProt P03372). As to the kind of experiment: qHTS assay to identify small molecule agonists of the estrogen receptor alpha (ER-alpha) signaling pathway in the presence of an antagonist (AID 1259383; calls by dose curve; note: top concentration of the series differs between compounds; nearly all actives have a fitted effect of over 15% in size). In outline: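 Stably transfected VM7Luc4E2 reporter cells, kept 5 days in charcoal-stripped serum, received ICI-182,780 at 10.0nM final before compound addition. Following 22hr incubation at 37C and 5% CO2, luciferase signal was read by luminescence.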
Sequence of Estrogen receptor (Homo sapiens) (P03372 whole entry, looked up): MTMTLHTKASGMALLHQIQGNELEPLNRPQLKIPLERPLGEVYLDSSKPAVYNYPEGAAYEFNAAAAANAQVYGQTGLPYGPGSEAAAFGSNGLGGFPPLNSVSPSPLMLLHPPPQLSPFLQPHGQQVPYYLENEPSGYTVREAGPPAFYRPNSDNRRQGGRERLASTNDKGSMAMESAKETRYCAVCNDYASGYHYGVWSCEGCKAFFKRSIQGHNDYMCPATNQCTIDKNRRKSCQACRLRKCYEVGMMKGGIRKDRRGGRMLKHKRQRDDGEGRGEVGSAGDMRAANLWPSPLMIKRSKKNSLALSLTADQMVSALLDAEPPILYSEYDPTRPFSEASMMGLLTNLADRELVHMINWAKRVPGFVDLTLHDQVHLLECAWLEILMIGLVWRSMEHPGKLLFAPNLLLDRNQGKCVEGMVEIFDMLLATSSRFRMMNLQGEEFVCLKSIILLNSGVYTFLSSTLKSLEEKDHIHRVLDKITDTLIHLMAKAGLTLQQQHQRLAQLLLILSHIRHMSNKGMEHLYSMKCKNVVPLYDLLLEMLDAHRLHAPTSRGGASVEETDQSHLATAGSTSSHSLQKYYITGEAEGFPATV

A short description of experiment [14]: qHTS assay to identify small molecule agonists of the estrogen receptor alpha (ER-alpha) signaling pathway in the presence of an antagonist - cell viability counter screen (AID 1259386).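 Note: cells exposed to compounds for 22 h at 37 °C before the viability read; nearly all actives have a fitted effect of over 30% in size.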 Note: potency is the fitted concentration of half-maximal effect. The method in brief: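 Viability counter screen using VM7Luc4E2 (full-length ER-alpha, four ERE-luciferase). The cells were treated with compounds alongside ICI-182,780 10.0nM for 22hr, and live-cell protease fluorescence was quantified with CellTiter-Fluor.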

Experiment [15] can be described thus: qHTS assay to identify small molecule agonists or antagonists of the thyroid stimulating hormone receptor (TSHR) signaling pathway - wild type cell line counter screen (AID 1259384; calls by dose curve). The method in brief:
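Wild-type Hek293 cells, 800/well, 18 h at 37C, then compound with Ro20-1724 for 30 min RT. cAMP by HTRF (cAMP-d2/anti-cAMP cryptate), 1 h RT, fluorescence read. 15 concentrations, triplicates.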

The target in experiment [16] is Thyrotropin receptor (Homo sapiens) (UniProt P16473). Nature of the experiment: qHTS assay to identify small molecule antagonists of the thyroid stimulating hormone receptor (TSHR) signaling pathway (AID 1259385; calls by dose curve; note: nearly all actives have a fitted effect of over 20% in size). The method in brief:
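TSHR-HEK293 cells (800/well) plated 18 h, then compounds with Ro20-1724 and TSH at 1.5 ng/mL final, 30 min at room temperature. cAMP quantified by HTRF (cAMP-d2/anti-cAMP-cryptate, 1 h); 15 concentrations in triplicate.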

A short description of experiment [17]: qHTS assay to identify small molecule phospholipidosis (PLD) inducers (AID 1259344; active = well fitted curve in the direction sought with a large enough effect; an effect the other way counts as inactive or inconclusive). The method in brief:
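HepG2 cells, 900/well, treated with compound plus LipidTOX Red for 24 h at 37 C; amiodarone positive and DMSO negative controls. Fixed with paraformaldehyde/Hoechst, then high-content imaging scored LipidTOX pit count and integrated intensity per well and per cell.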

The target in experiment [18] is Estrogen receptor beta (Homo sapiens) (UniProt Q92731). As to the kind of experiment: qHTS assay to identify small molecule agonists of the estrogen receptor beta (ER-beta) signaling pathway (AID 1259377; active = well fitted activation curve with a large enough effect in the signal ratio in the repeat runs, not every such curve was filed as active; the % refers to the signal ratio). In outline: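 ER-beta-UAS-bla HEK293T (GripTite) cells carrying a UAS-driven beta-lactamase reporter, in medium with 2% charcoal-stripped FBS, were exposed to compounds for 16 hr at 37C; LiveBLAzer B/G FRET substrate was then added and fluorescence read after 2 hours at room temperature.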
Sequence of Estrogen receptor beta (Homo sapiens) (Q92731 whole entry, looked up): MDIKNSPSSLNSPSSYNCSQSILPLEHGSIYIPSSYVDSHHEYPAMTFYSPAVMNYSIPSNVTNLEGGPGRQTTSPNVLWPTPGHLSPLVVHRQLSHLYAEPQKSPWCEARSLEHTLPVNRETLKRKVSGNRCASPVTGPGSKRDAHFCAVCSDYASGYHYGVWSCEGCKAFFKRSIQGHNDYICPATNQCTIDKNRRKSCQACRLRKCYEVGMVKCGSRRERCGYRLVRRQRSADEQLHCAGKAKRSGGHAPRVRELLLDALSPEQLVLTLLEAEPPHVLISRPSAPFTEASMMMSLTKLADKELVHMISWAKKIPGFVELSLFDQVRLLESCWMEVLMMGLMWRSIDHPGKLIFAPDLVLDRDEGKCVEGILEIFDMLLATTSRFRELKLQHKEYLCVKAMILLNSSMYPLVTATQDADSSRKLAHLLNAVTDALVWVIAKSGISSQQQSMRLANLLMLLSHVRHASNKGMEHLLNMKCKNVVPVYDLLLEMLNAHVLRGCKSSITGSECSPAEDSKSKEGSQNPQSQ

The target in experiment [19] is Progesterone receptor (Homo sapiens) (UniProt P06401). Nature of the experiment: qHTS assay to identify small molecule agonists of the progesterone receptor (PR) signaling pathway (AID 1346784; calls by dose curve; note: nearly all actives have a fitted effect of over 30% in size). In outline: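 PR-UAS-bla HEK 293T cells carrying a UAS-driven beta-lactamase reporter were seeded in medium with 2% charcoal-stripped FBS, preincubated 6 hr at 37C, then exposed to compounds in DMSO for 16 hr; agonism was read by LiveBLAzer B/G FRET fluorescence.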
Sequence of Progesterone receptor (Homo sapiens) (P06401 whole entry, looked up): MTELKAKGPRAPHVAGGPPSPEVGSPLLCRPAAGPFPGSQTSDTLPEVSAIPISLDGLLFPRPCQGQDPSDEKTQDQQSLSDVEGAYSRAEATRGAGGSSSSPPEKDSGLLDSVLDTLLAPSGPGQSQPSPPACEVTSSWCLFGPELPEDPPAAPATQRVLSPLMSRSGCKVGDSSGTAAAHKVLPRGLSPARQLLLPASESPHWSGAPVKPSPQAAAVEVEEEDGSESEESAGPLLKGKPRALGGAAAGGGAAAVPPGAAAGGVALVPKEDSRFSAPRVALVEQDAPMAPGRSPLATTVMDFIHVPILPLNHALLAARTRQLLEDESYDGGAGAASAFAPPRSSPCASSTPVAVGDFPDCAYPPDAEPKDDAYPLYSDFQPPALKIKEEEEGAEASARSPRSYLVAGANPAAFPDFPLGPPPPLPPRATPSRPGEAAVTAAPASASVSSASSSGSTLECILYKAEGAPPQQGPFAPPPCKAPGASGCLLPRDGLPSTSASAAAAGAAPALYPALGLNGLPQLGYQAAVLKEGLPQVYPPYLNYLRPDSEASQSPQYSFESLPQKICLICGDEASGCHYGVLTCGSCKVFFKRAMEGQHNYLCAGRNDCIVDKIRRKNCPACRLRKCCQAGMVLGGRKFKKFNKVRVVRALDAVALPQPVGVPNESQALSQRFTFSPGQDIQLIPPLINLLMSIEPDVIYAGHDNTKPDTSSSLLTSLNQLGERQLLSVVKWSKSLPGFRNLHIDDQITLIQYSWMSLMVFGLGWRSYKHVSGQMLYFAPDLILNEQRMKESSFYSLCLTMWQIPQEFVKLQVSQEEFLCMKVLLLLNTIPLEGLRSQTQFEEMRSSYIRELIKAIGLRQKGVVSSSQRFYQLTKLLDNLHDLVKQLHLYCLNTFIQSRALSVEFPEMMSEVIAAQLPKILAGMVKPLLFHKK

Experiment [20] has as its target Estrogen receptor beta (Homo sapiens) (UniProt Q92731). Nature of the experiment: qHTS assay to identify small molecule antagonists of the estrogen receptor beta (ER-beta) signaling pathway (AID 1259378; active = well fitted inhibition curve with a large enough effect in the signal ratio in the repeat runs, not every such curve was filed as active; the % refers to the signal ratio; note: potency is the fitted concentration of half-maximal effect). In outline:
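ER-beta-UAS-bla HEK293T cells in 2% charcoal-stripped FBS medium treated with compound plus 1nM final 17-beta-estradiol for 16 hr at 37C. Beta-lactamase reporter read by FRET substrate fluorescence after 2 hours at room temperature.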

Sequence of Androgen receptor (Homo sapiens) (P10275 whole entry, looked up): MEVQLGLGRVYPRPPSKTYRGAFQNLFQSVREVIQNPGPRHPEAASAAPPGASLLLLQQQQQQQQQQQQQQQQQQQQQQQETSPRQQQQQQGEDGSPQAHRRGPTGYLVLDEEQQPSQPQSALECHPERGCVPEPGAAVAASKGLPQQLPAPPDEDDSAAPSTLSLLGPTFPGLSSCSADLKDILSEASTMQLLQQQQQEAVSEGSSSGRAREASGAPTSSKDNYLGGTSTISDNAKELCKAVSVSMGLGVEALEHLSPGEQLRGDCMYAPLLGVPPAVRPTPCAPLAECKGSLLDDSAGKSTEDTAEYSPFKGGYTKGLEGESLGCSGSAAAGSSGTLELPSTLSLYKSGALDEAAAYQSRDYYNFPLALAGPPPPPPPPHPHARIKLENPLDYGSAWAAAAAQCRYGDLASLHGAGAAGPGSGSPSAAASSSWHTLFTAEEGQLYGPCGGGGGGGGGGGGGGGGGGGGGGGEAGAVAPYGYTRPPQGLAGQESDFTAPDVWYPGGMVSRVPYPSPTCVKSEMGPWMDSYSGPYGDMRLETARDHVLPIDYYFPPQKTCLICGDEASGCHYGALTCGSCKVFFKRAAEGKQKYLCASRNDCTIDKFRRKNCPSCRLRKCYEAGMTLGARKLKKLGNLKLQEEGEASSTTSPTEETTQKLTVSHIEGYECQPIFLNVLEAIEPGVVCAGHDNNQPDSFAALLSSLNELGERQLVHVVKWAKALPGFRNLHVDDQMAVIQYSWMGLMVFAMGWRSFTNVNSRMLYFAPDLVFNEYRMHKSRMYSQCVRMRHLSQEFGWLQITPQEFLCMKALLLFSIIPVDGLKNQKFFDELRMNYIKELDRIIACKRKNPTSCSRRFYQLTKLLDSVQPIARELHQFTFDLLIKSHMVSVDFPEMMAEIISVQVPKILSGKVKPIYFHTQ
Sequence of Thyrotropin receptor (Homo sapiens) (P16473 whole entry, looked up): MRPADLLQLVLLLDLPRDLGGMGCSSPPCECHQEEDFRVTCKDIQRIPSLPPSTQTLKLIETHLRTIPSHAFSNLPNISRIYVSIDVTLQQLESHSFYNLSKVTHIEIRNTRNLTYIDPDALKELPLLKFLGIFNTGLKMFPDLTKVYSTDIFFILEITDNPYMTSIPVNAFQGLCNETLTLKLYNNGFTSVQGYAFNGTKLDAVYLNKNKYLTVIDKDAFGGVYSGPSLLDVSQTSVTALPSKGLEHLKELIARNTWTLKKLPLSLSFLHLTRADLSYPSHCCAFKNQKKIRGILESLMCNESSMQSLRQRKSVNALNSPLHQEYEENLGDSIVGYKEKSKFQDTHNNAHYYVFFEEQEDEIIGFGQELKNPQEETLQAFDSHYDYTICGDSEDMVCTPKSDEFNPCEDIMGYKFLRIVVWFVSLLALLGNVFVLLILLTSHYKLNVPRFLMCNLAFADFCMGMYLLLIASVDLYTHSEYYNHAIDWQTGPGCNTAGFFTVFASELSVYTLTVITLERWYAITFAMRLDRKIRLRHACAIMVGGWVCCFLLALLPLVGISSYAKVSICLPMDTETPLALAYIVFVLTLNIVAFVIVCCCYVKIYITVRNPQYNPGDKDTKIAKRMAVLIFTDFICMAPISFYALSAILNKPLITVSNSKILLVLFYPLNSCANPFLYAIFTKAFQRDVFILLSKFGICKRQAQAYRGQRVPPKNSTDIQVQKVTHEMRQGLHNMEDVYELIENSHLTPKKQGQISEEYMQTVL

In the case of `CCC(C)Nc1ccc(NC(C)CC)cc1` (configuration not stated), the Potency is 1.57 µM (active) in experiment [1]; 2.48 µM (active) in experiment [2]; 24.8 µM (active) in [4]; 11.1 µM (active) in experiment [5]; 19.7 µM (active) in experiment [6]; 3.93 µM (active) in experiment [8]. The Potency was 24.8 µM (active) in [9], 3.93 µM (active) in experiment [10], 5.55 µM (active) in experiment [12] and 17.6 µM (active) in [14]. For the same molecule, the Potency entry in experiment [3], in experiment [7], in [11] and in experiment [13] was “inactive” in each case.
Consider `O=c1[nH]sc2cc(Cl)ccc12`, for which the Potency in [1] is 0.001 µM (active); in experiment [10], 11.9 µM (active). Further, the Potency entry in [2], in experiment [3], in [4], in [6], in experiment [7] and in experiment [8] was “inactive” each time. For the same molecule, the Potency result in experiment [9], in experiment [11], in experiment [13], in experiment [16] and in experiment [14] was “inactive” in each case. Also, in experiment [15], the call was inactive.
For `CC(C)(C)C1CCC(CC2=C(O)c3ccccc3C(=O)C2=O)CC1` (configuration not stated), the results for the Potency in experiment [1], in [2] and in experiment [9] were 8.41 µM (active), 21.1 µM (active) and 13.3 µM (active), respectively. The Potency entry in experiment [3], in [4], in experiment [6], in experiment [7], in [11] and in experiment [13] was “inactive” in each case. Besides, the Potency result in experiment [16] was “inactive”. Also, the result in [15] was inactive.
Consider `Cc1ccc(O)c2ncccc12`, for which the Potency in [1] is 10.6 µM (active); in experiment [2] it was 11.9 µM (active); in experiment [5] it was 1.33 µM (active); in [6], 1.33 µM (active); in experiment [8] it was 0.531 µM (active). Besides, the Potency result in experiment [17], in experiment [3], in experiment [4], in [7], in experiment [11] and in [13] was “inactive” each time. Also, the Potency entry in experiment [16] and in experiment [14] was “inactive” throughout. For the same molecule, in experiment [15], the outcome was inactive.
As to `Nc1cc(C(F)(F)F)ccc1S`, the Potency result in experiment [1], in [2], in [3], in [4], in experiment [7] and in [18] was “inactive” each time. For the same molecule, the Potency result in experiment [9], in [11], in [13], in [14] and in experiment [19] was “inactive” in each case. Also, the Potency in experiment [8] is 13.3 µM (active); in experiment [10] it was 21.1 µM (active).
With `CCCCCCCCCCCCCCCC(=O)OC[C@H](O)[C@H]1OC(=O)C(O)=C1O`, the Potency result in [1], in experiment [2], in [17], in experiment [3], in [4] and in experiment [5] was “inactive” in each case. The Potency entry in [6], in [7], in experiment [8], in experiment [9], in [11] and in [14] was “inactive” each time. For the same molecule, in [19], the Potency result is “inactive”. Besides, in [10], the Potency was 43.3 µM (active). In addition, the molecule was called inactive in experiment [15].
Regarding `CCN(Cc1cccnc1)C(=O)c1cccc(Cl)c1[C@]1(C)C(=O)N(Cc2ccc(OC)cc2OC)c2ccc(Cl)cc21`, the Potency was 57.1 µM (active) in experiment [1], 64.1 µM (active) in experiment [2], 28.6 µM (active) in experiment [8] and 8.07 µM (active) in [20]. For the same molecule, the Potency entry in [3], in [4], in [18], in experiment [11], in experiment [12] and in [16] was “inactive” each time. Also, the molecule was called inactive in [15].
